Pf growth 48h: P. falciparum growth inhibition at 48 hours (one generation) | AID 504832 | P. falciparum luciferase growth in erythrocytes, 48 h | 5.9% of 310,000 active | Potency, µM (top dose mostly 28.7 µM), hits mostly inhibitors
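Luciferase-expressing parasites in RBCs, 2% Hct / 0.1% parasitemia final; RPMI 1640 + 0.5% Albumax; 37 C, 5% CO2, one generation; luminescence read-out, lower signal = inhibition.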
Lassa entry inh: blocks Lassa virus binding to or entry into cells | Lassa virus pseudotype entry inhibition, cell reporter | Potency, µM (doses to about 37.9 µM), usual class: inhibitors | 1.2% of 300,000 active; calls by dose curve; tested in HEK293 cells; further: nearly all actives have a fitted effect of over 50% in size
HCV inhibitor: HCV inhibition | Huh7.5.1 HCVcc-Cre infection, luciferase reporter, 44 h | Potency, µM (titrated, usually from 41.8 µM), hits mostly inhibitors | AID 651820 | 3.4% of 340,000 active
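A cell-based infection assay in which seeded cells (1,000 per well) receive test compound after 4 h, are inoculated with HCVcc-Cre at approximately 0.5 moi, and are incubated 44 h before luminescence detection.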
HCMV inh: human cytomegalovirus inhibition; HFF cells, HCMV-luciferase reporter, 72 h; active compounds read low; activity change, negative = inhibition, % at 57.5 µM; 4.5% of 410,000 active; AID 1259415; in the data active means activity change below about -60%; inconclusive means no clear call, values can overlap the other calls; inactive means above about -39%
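Human foreskin fibroblasts infected with luciferase-reporter HCMV at MOI 1 PFU/cell, compounds at two doses. Luciferase measured 72 h post infection; normalized to buffer-only basal and Salinomycin (10uM) controls.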
Pf growth 96h: P. falciparum growth inhibition at 96 hour, primary screen for plastid delayed-death inhibitors; 6.9% of 320,000 active; Potency, µM (series often up to 28.7 µM), most hits filed as inhibitors; P. falciparum luciferase reporter growth, 96 h; AID 504834
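Infected RBCs, 2% Hct / 0.05% parasitemia final; luciferase-reporter P. falciparum; cpd 96 h, 37 C, 5% CO2; luciferase detection reagent; luminescence.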
Marburg entry inh: Marburg virus entry inhibition; Marburg virus pseudotyped entry inhibition, cell reporter; Potency, µM (titrated, usually from 37.8 µM), usual class: inhibitors; 1.8% of 300,000 active; AID 540276; calls by dose curve; tested in HEK293 cells
Numbers stand for hits; – = inactive; ? = inconclusive; · = no result shown; [ ] = remark or other dose. This is a sample that favours compounds with a hit; in the whole collection about 14% have one here. Unless noted, the call rests on the fitted dose curve; in most records, active means well fitted inhibition curve with a large enough effect; inconclusive means small, poorly fitted or top-dose-only effect, or another doubt; inactive means no such curve, though single readings can be large or run the other way.

SMILES	Pf growth 48h	Lassa entry inh	HCV inhibitor	HCMV inh	Pf growth 96h	Marburg entry inh
COc1cc(OC)c(NS(=O)(=O)c2ccc3c(c2)NC(=O)CCS3)cc1Cl	·	–	·	-63	·	·
CC(=O)Nc1ccc(NC(=O)CC2SC(=O)N(CC(=O)c3ccccc3)C2=O)cc1 (stereo not drawn)	–	–	–	–	10µM	–
CCCCCCN1C[C@@H](n2cc(COC(=O)c3ccccc3)nn2)[C@H](O)C[C@@H]1c1ccc(C)cc1	·	·	·	-89	·	·
CCOc1ccc(NC(=O)Nc2ccc(NC(C)=O)cc2)cc1	–	–	–	–	–	–
COc1ccc(-c2ccccc2-c2noc3ccccc23)cc1	·	·	·	–	·	·
CC(C)Cc1ccc(CN2CCCC(NC(=O)c3cnc4ccccn4c3=O)C2)cc1 (stereo not drawn)	·	?	–	–	·	–
Cc1ccc(CNC(=O)c2cc3c(=O)n(C)c4ccccc4c3n2C)o1	·	·	–	–	9.3µM	–
Cc1cccn2c(/C=N/OCc3ccc(F)cc3)c(-c3ccc(Cl)cc3)nc12	?	–	?	–	12µM	–
Cc1ccc(S(=O)(=O)N2CCC(C(=O)NC3CC3)CC2)cc1	2.33µM	–	–	–	–	–
O=C(Nc1ccc(-c2nc3ccccc3o2)cc1)c1ccc(N2C(=O)C3C4C=CC(C4)C3C2=O)cc1 (stereo not drawn)	·	15µM	4µM	–	1.9µM	–
CN(CCc1ccccn1)C(=O)CCC1CCCN(C(=O)c2c3c(nn2C)CCCC3)C1 (stereo not drawn)	–	–	–	–	8.3µM	–
O=C(O)/C=C/c1cccc(NC(=O)c2ccc(Cl)cc2)c1	0.329µM	?	–	–	–	–
COc1ccc(CNc2cccnc2)c(OC)c1OC	·	–	–	–	·	–
O=C(Nc1nccs1)c1ccc(Cl)cc1[N+](=O)[O-]	–	?	–	–	–	–
O=c1cc(-c2ccccc2)[nH]n2cnnc12	–[0.00184 µM]	–	–	–	–	–
CCc1ccc(NC(=O)CCS(=O)(=O)c2ccc3c(c2)n(C)c(=O)c(=O)n3C)cc1	·	–	·	–	·	–
Cc1cc(C(=O)CSc2n[nH]c(N)n2)c(C)n1-c1ccccc1	–	–	11µM	–	·	–
CCn1ccnc1CN1CCN(CC(C)C)C(CCO)C1 (stereo not drawn)	–	?	–	–	–	–
CC(C)(C)NC(=O)C1CCN(C(=O)c2ccco2)CC1	–	?	–	–	–	–
COC(=O)c1ccc(-n2c(C)cc(C(=O)CSc3cccc[n+]3[O-])c2C)cc1	–	·	–	?	–	·
C[C@@H]1NS(=O)(=O)c2c(F)cccc2O[C@@H]1c1ccccc1	·	·	·	–	·	·
CCc1nc2ccc(C(=O)N3CCN(c4ccc([N+](=O)[O-])cc4)CC3)cc2nc1CC	?	·	13µM	?	?	·
COc1cc(OC)c(NC(=O)N2CCN3CCCCC3C2)cc1Cl (stereo not drawn)	·	–	·	–	·	·
Brc1ccc(-c2nc3ccccc3s2)s1	–	?	–	–	–	?
Brc1ccc2[nH]c3c(c2c1)CCC3	–	8.9µM	?	-70	–	?
SMILES	Pf growth 48h	Lassa entry inh	HCV inhibitor	HCMV inh	Pf growth 96h	Marburg entry inh
CCN(CC)S(=O)(=O)c1ccc(N2CC(C(=O)NCc3ccco3)CC2=O)cc1 (stereo not drawn)	·	·	·	–	·	·
N#CC(C(O)c1ccccc1)N1CCOCC1 (stereo not drawn)	·	·	·	–	·	·
CCc1ccc(N2CSC3=C(C#N)C(c4cccs4)CC(=O)N3C2)cc1 (stereo not drawn)	–	–	?	·	·	?
COCC(C)n1c(SCC(=O)c2cc(C)n(C)c2C)nc2ccccc2c1=O (stereo not drawn)	13µM	·	?	–	?	?
COC(=O)[C@H]1[C@H](CO)[C@H]2Cn3c(ccc(Br)c3=O)[C@H]2N1Cc1ccccc1Cl	·	·	·	–	·	·
O=C(Nc1ccc2nc(SCCOc3ccccc3)sc2c1)c1ccc2c(c1)OCO2	·	–	·	–	·	–
O=C(NCc1ccccc1)NC1COc2ccccc2C1 (stereo not drawn)	·	–	·	–	·	·
O=C(CSc1nc2c([nH]c3ccccc32)c(=O)n1-c1ccc(Cl)cc1)N1CCCC1	·	–	·	–	·	·
CCC(=O)N1CCc2cc(Br)cc(S(=O)(=O)NCC3CCCO3)c21 (stereo not drawn)	?	–	–	–	–	?
COc1cccc(N2CCN(C(=O)C3CCCN(c4ncnc5c4nc4n5CCCCC4)C3)CC2)c1 (stereo not drawn)	?	·	?	?	10µM	·
COc1cc(OC)c2c(-c3ccccc3)cc(=O)oc2c1C(CCN1CCN(c2ccccc2)CC1)c1ccc(N(C)C)cc1 (stereo not drawn)	5.2µM	·	?	–	4.1µM	·
CCN(CC)C1Oc2cc3c(cc2C(c2cc(OC)c(OC)c(OC)c2)C1C)OCO3 (stereo not drawn)	·	?	–	?	·	?

Screening results deposited in PubChem by National Center for Advancing Translational Sciences (NCATS).
